Here are results for one sequence from paper PMC7862700, “An all-to-all approach to the identification of sequence-specific readers for epigenetic DNA modifications on cytosine”.

Holding throughout (test): DAPPL (digital affinity profiling via proximity ligation, sequencing); 10 mM Tris-HCl pH 7.5, 50 mM NaCl, 1 mM DTT, 4% glycerol, room temperature, 30 min; GST-TFs on glutathione beads, 16-mer random dsDNA library, 0.1% formaldehyde crosslink after washing; high values mean tight binding
The target of one test is T1, ELK1 (Homo sapiens, UniProt P19419 1-428).
T1 sequence: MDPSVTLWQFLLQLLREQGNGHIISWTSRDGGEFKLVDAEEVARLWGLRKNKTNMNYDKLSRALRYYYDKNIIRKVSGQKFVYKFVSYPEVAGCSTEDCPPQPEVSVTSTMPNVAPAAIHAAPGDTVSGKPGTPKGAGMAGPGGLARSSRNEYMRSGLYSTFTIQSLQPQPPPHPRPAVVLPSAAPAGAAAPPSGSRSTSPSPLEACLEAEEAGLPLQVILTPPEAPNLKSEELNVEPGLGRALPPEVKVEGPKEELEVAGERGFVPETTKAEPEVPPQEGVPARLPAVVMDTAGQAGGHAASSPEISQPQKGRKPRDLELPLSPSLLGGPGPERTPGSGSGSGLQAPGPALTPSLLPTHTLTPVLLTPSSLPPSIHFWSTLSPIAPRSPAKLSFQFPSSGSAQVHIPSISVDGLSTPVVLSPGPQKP
As to conditions: protein: recombinant; tags: N-terminal GST; dsDNA, one strand shown. Summed up: (§1)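 Human transcription factors carrying a GST fusion were produced in yeast, bound to glutathione beads, tagged with DNA barcodes and pooled together with a tag-only sample. Each pool was held with 200 nmole of a random double-stranded 16-mer DNA library in Tris/NaCl/DTT/glycerol buffer for 30 min at room temperature, then washed, crosslinked in 0.1% formaldehyde, proximity-ligated with BsaI/T4 ligase (1 h, 37 °C), PCR-amplified and sequenced on an Illumina NextSeq500. Binding signal is the read frequency of each hexamer for a given factor divided by its frequency in the tag-only sample.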

A further test deals with T2, GABPA (Homo sapiens, UniProt Q06546 1-454).
T2 sequence: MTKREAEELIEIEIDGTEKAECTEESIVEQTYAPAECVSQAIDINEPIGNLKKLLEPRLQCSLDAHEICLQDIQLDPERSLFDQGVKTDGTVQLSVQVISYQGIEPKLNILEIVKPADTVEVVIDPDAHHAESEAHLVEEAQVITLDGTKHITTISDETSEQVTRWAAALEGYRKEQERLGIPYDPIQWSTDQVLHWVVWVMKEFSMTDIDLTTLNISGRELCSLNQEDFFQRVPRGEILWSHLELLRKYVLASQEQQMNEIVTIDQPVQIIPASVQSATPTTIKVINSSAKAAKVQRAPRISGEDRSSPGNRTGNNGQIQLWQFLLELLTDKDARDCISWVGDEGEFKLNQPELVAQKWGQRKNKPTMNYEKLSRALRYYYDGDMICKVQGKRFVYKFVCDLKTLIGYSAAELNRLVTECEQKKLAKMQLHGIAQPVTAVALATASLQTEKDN
As to conditions: protein: recombinant; tags: N-terminal GST; dsDNA, one strand shown. Summed up: as §1

For the next test, the target named is T3, ERG (Homo sapiens, UniProt P11308 1-479).
T3 sequence: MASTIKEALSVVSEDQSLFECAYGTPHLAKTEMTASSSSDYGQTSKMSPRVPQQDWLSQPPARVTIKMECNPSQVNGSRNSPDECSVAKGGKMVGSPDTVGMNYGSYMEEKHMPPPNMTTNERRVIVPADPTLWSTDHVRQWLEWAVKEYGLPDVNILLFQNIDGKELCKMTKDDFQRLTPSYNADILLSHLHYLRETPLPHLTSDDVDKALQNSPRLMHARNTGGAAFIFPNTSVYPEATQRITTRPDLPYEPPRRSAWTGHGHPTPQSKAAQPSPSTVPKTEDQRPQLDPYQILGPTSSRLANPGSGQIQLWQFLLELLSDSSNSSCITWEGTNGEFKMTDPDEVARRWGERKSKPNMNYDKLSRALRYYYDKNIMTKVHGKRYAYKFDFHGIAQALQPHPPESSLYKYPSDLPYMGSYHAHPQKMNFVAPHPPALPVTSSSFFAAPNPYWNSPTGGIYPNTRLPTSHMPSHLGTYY
As to conditions: protein: recombinant; tags: N-terminal GST; dsDNA, one strand shown. In a few lines:
as §1

The next test has as its target ELF1 (Homo sapiens, UniProt P32519 1-619). Conditions: protein: recombinant; tags: N-terminal GST; dsDNA, one strand shown. In a few lines: as §1
A further test has as its target SPI1 (Homo sapiens, UniProt P17947 1-270). Conditions: protein: recombinant; tags: N-terminal GST; dsDNA, one strand shown. Summed up: as §1
Another test has as its target SPIB (Homo sapiens, UniProt Q01892 1-262). Conditions: protein: recombinant; tags: N-terminal GST; dsDNA, one strand shown. In a few lines:
as §1

The target in another test is HSF1 (Homo sapiens, UniProt Q00613 1-529). As to conditions: protein: recombinant; tags: N-terminal GST; chain copies: 3; dsDNA, one strand shown. In a few lines:
as §1

The next test addresses T4, SPIC (Homo sapiens, UniProt Q8N5J4 1-248).
T4 sequence: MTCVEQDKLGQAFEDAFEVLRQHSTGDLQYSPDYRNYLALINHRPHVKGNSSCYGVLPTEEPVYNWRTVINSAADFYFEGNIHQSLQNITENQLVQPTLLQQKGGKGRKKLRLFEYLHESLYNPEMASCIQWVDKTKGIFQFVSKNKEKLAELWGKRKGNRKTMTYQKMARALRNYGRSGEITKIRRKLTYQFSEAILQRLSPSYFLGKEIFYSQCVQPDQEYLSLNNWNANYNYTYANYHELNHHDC
As to conditions: protein: recombinant; tags: N-terminal GST; dsDNA, one strand shown. In a few lines:
as §1

The target in another test is T5, ELK4 (Homo sapiens, UniProt P28324-2 1-405).
T5 sequence: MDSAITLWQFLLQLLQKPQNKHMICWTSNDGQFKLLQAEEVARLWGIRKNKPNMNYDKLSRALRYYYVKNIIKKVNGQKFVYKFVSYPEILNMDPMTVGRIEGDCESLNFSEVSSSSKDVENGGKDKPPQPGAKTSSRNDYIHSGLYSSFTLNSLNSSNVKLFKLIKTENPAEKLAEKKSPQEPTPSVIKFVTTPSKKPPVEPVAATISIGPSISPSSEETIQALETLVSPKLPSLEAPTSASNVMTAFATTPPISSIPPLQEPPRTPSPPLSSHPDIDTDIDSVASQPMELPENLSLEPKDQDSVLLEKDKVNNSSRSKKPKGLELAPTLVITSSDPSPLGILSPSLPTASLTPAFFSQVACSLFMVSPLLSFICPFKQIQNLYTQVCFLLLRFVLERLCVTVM
As to conditions: protein: recombinant; tags: N-terminal GST; dsDNA, one strand shown. Summed up:
as §1

The next test concerns the target T6, ETV3L (Homo sapiens, UniProt Q6ZN32 1-361).
T6 sequence: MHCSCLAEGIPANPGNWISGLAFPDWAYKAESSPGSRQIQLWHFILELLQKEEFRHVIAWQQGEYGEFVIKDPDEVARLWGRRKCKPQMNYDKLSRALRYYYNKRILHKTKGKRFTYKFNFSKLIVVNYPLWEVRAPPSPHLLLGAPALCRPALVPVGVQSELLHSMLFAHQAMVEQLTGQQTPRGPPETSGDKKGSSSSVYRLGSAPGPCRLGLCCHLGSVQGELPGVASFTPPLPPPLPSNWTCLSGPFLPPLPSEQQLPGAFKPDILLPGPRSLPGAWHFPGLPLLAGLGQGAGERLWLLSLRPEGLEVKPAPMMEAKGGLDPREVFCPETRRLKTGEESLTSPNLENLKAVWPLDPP
As to conditions: protein: recombinant; tags: N-terminal GST; dsDNA, one strand shown. Summed up:
as §1

A further test addresses T7, ETS2 (Homo sapiens, UniProt P15036 1-469).
T7 sequence: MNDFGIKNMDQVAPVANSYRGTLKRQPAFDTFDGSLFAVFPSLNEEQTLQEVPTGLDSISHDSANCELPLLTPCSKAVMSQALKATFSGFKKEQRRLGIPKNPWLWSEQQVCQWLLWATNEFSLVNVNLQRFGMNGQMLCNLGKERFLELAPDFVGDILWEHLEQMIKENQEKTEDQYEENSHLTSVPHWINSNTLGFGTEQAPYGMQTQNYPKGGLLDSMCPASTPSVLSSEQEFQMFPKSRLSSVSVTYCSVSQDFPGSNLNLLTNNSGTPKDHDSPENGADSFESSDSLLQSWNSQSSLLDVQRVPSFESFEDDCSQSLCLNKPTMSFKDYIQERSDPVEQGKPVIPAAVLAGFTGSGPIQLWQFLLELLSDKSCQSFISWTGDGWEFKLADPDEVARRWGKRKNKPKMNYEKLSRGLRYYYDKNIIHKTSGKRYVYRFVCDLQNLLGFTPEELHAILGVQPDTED
As to conditions: protein: recombinant; tags: N-terminal GST; dsDNA, one strand shown. Summed up: as §1

Another test has as its target T8, ETV7 (Homo sapiens, UniProt Q9Y603 1-341).
T8 sequence: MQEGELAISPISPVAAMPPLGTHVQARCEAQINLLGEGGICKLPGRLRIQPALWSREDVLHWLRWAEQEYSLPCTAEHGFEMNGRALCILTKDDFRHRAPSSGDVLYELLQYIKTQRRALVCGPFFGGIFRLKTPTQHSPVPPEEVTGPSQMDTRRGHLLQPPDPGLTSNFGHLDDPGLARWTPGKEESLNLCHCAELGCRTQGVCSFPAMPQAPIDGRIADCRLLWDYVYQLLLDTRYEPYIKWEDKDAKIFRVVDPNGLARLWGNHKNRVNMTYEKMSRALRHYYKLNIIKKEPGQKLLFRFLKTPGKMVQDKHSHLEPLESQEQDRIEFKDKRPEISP
As to conditions: protein: recombinant; tags: N-terminal GST; dsDNA, one strand shown. Summed up: as §1

For another test, the target named is ETV6 (Homo sapiens, UniProt P41212 1-452). Conditions: protein: recombinant; tags: N-terminal GST; dsDNA, one strand shown. Summed up: as §1
Chain of ETV6 (P41212 whole entry): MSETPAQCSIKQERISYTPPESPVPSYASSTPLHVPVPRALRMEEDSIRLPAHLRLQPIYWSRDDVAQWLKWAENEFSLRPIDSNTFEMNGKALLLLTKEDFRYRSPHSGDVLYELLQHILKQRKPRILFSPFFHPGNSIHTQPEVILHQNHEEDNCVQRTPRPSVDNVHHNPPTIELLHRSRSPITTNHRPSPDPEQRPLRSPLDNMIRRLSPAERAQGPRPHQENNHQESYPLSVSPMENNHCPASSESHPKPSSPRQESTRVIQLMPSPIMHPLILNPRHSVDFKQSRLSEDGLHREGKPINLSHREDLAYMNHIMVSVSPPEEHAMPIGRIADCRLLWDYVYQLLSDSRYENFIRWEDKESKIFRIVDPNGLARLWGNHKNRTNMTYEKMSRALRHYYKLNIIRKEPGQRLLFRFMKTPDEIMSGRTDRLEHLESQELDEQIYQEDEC

Chain of HSF1 (Q00613 whole entry): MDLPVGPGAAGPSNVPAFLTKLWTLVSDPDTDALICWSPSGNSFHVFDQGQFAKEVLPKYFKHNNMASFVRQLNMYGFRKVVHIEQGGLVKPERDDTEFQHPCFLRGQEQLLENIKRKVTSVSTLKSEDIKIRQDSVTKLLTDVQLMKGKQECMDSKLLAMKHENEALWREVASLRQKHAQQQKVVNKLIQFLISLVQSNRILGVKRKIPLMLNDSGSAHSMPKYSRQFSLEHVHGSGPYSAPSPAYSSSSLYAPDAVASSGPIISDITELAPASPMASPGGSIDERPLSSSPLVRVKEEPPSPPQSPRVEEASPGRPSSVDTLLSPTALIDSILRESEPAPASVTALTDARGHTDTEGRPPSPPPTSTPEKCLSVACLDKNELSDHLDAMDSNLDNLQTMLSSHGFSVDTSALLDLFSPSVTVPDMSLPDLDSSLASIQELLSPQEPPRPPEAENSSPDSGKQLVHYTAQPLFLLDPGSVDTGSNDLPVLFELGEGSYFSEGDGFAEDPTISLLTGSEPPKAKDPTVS
Chain of SPIB (Q01892 whole entry): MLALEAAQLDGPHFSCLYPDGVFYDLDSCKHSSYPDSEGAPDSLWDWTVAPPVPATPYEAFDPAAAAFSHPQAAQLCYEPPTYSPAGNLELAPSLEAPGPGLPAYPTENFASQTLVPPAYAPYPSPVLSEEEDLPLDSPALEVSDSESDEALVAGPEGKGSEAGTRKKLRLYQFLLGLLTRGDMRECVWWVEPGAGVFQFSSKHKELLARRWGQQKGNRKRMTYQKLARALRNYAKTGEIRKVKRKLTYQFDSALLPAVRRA
Chain of ELF1 (P32519 whole entry): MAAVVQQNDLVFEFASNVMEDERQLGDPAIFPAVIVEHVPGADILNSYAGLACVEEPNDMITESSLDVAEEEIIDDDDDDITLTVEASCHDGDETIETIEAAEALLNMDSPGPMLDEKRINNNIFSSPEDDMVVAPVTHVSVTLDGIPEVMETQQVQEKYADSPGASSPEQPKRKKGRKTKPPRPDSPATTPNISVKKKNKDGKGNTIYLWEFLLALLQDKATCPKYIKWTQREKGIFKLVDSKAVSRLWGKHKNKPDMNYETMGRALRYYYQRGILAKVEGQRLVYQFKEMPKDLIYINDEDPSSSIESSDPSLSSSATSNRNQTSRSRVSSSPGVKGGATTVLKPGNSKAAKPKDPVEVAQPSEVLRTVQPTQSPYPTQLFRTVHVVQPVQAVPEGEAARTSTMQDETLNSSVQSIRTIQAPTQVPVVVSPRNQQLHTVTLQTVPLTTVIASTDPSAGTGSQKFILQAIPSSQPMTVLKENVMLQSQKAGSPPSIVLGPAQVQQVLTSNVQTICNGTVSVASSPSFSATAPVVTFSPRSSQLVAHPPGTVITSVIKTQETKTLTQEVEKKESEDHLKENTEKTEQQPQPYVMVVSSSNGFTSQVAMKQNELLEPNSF

Turning to CACTAG, the binding signal is 1.04 fold enrichment (6-mer frequency, TF over GST control) with ELK1; 1.02 fold enrichment (6-mer frequency, TF over GST control) with GABPA; 1.04 fold enrichment (6-mer frequency, TF over GST control) with ERG; 1.09 fold enrichment (6-mer frequency, TF over GST control) with ELF1; 1.06 fold enrichment (6-mer frequency, TF over GST control) with SPI1; 1 fold enrichment (6-mer frequency, TF over GST control) with SPIB. The binding signal with HSF1 is 1.24 fold enrichment (6-mer frequency, TF over GST control); with SPIC it was 1.05 fold enrichment (6-mer frequency, TF over GST control); with ELK4 it was 1.06 fold enrichment (6-mer frequency, TF over GST control); in the test with ETV3L it was 1.03 fold enrichment (6-mer frequency, TF over GST control); with ETS2 it was 1.01 fold enrichment (6-mer frequency, TF over GST control); with ETV7, 1.01 fold enrichment (6-mer frequency, TF over GST control). In the test with ETV6, the binding signal is 1.01 fold enrichment (6-mer frequency, TF over GST control).
